High-throughput results as filed in PubChem.
UBC13 inh: human UBC13 polyubiquitination inhibition. P61088. UBC13 polyubiquitin chain formation, TR-FRET. inhibition, % at 20 µM. 0.47% of 330,000 active. AID 485273; in the data active = inhibition above about 45%, passing the limit was not always enough
Target sequence (P61088 whole entry, looked up): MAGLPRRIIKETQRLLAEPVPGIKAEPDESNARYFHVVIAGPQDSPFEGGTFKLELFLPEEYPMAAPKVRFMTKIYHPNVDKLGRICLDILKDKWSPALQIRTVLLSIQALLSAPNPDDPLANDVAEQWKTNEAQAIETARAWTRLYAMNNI
UBC9 SUMO inh: blocks human SUMOylation mediated by UBC9; HTRF SUMOylation assay, SAE1/SAE2 + UBC9, in vitro; 0.36% of 290,000 active; inhibition, % at 35 µM; in the data active = inhibition above about 50%, passing the limit was not always enough
Target sequence (P63279 whole entry, looked up): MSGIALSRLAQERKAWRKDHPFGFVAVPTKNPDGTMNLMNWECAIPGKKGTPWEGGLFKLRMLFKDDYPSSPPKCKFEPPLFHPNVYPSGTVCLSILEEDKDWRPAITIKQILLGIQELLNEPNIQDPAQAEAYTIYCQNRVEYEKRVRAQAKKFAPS
sPLA2-III inh: Blocks human group III sPLA2 activity | inhibition, % at 12.2 µM | 0.56% of 370,000 active | AID 743126 | QFRET BODIPY PC-A2 liposome hydrolysis, fluorescence;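 active = inhibition above mean plus 3 SD of compounds lying within the high and low control bounds, cut at about 19% in these data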
GRIN3A LBD mod: modulates the human NR3A ligand-binding domain | Tm shift relative to glycine control, % at 25 µM | NR3A LBD differential scanning fluorimetry, Tm shift; 0% = protein alone, 100% = glycine-bound protein | 2.5% of 340,000 active | AID 1259313;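 active = melting temperature shift of at least 10% of the positive control shift, at one fixed dose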
Hits are given with their value; - = inactive; ? = inconclusive; . = no result given. In the library only some 3.3% were active in any assay of this set; here they are far more common.

SMILES	UBC13 inh	UBC9 SUMO inh	sPLA2-III inh	GRIN3A LBD mod
CCOC(=O)c1c(-c2ccc(OC)cc2)oc2ccc(O)cc12	-	-	-	-
CC(=O)c1ccc(-n2c(SCC(=O)c3c[nH]c4ccccc34)nc3ccccc3c2=O)cc1	-	-	-	16
COc1ccccc1NS(=O)(=O)c1cccc(NC(=O)Nc2ccc(Cl)cc2)c1	-	-	-	18
C=CCNC(=O)CN(C(=O)Cc1ccc(Cl)cc1)c1cccc(Br)c1	.	.	-	.
COc1cc(/C=N/N2CCOCC2)ccc1OCc1ccc(Cl)cc1	-	-	-	21.8
COc1ccc(/C=C/C(=O)c2ccccc2)c(OC)c1	-	-	-	-
N#Cc1c(SCC(=O)Nc2nc3ccc(Br)cc3s2)sc2c(O)cc(=O)[nH]c12	-	-	-	18.3
O=C(Nc1ccccc1)Nc1nc(-c2ccccc2)cs1	-	-	-	23
CCC[C@H]1[C@@H](NC(=O)/C=C/c2ccccc2)CC[C@@]23CCCN2C(=O)CCC[C@@H]13	.	.	-	.
O=S1(=O)CCC(NC(=S)NCCNC(=S)NC2CCS(=O)(=O)C2)C1 (stereo not given)	-	-	-	21
CCOc1ccc2nc(SCc3cccc(C)c3)nc(C)c2c1	-	-	-	15
Cc1ccc(-c2noc(CCC(=O)Nc3ccc(C)cn3)n2)cc1	-	-	-	11
Cc1ccc(-c2cc(C(=O)N/N=C/c3c[nH]c4ccccc34)[nH]n2)cc1	.	-	-	27.3
CCOC(=O)NC(=O)CSc1nc(C)cc(C(F)(F)F)c1C#N	-	-	-	-
N#C/C(=C\c1ccco1)C(=O)Nc1ccc(S(N)(=O)=O)cc1	-	-	-	-
COc1ccc(Oc2c(Cl)cnn(C3c4ccccc4-c4ccccc43)c2=O)cc1	.	.	-	.
COc1ccc(C(=O)c2c(-c3ccc(OC)cc3)oc3ccccc23)cc1	?	.	-	-
O=C(Nc1cccs1)Nc1ccc(Br)cc1F	-	-	-	21
Cc1cc(-c2n[nH]c(=S)n2N=Cc2ccc(OCc3ccccc3)cc2)n[nH]1	.	.	-	.
CC(C)C[C@H](NC1(C(=O)NCCc2c[nH]c3ccccc23)CCOCC1)C(=O)NCCCc1ccccc1	.	.	-	.
COc1ccc2nc3sc(C(=O)NCCCN4CCc5ccccc5C4)cc3cc2c1	-	-	-	23
Cc1ccc(NC(=O)CCNS(=O)(=O)c2cc(Br)cnc2N)c(Cl)c1	-	-	.	.
CCOc1ccc(-n2c(SCC(=O)Nc3ccc(S(=O)(=O)Nc4nccs4)cc3)nnc2-c2ccccc2)cc1	.	.	-	.
O=C(Cc1nnc(NC(=O)c2ccccc2)s1)N/N=C/c1cccc(O)c1	-	-	-	41
COC(=O)c1cc(-c2ccc(OC)c(OC)c2)c(=O)n2c1CCC2	.	.	-	.
SMILES	UBC13 inh	UBC9 SUMO inh	sPLA2-III inh	GRIN3A LBD mod
Cc1cc(NC(=O)CCNS(=O)(=O)c2cc(Br)cnc2N)ccc1Br	-	-	-	21
O=C(NN=C1CCN(Cc2ccccc2)CC1)c1ccccc1O	-	-	-	-
Cc1cccc(NC(=O)CSc2nc3c([nH]c4ccccc43)c(=O)n2C)c1	-	-	-	-
COC(=O)[C@]12C[C@H](CC(=O)NCCc3ccccc3OC)C(=O)N(Cc3cccc4ccccc34)C1=C[C@H](C(C)C)O[C@@H]2C1CC1	.	.	-	.
O=C(N/N=C/c1c(O)ccc2ccccc12)Nc1ccccc1	-	.	-	39
CCOC(=O)c1c(-c2ccc(OC)cc2)oc2cc(Br)c(O)cc12	-	-	-	13
COc1cc(CCNC(=O)c2cnn3ccccc23)cc(OC)c1OC	-	-	-	22.2
CC(=O)Nc1ccc(S(=O)(=O)NC2=C(N3CCN(c4ccc(F)cc4)CC3)C(=O)c3ccccc3C2=O)cc1	-	-	-	16
CC(C)CCN1C(=O)c2cccc3c(N)ccc(c23)C1=O	-	.	-	14
COc1ccc(-c2nc3ccccc3s2)cc1	.	-	-	40
N#Cc1cc(-c2ccccc2)nc(N2CCNCC2)n1	-	-	-	11
CCOC(=O)C1CCN(C(=O)C(C)(C)NC(=O)Nc2ccc(OC)c(Cl)c2)CC1	.	.	-	.
C[C@H]1[C@@H](OC(=O)Nc2ccc(Br)cc2)CC[C@@]23CCCN2C(=O)CCC[C@@H]13	.	.	-	.
COc1ccc(CCNC(=S)NCCc2c[nH]c3ccccc23)cc1	-	-	-	30.7
CN1CCN(c2ccc3c(c2)Oc2ccccc2CN(Cc2cn(Cc4ccc(C(F)(F)F)cc4)nn2)S3(=O)=O)CC1	.	.	-	.
Nc1nonc1C(=O)N/N=C/c1cc(Br)ccc1O	-	-	-	-
CCOC(=O)C1CCN(C(=O)COC(=O)CN(C)S(=O)(=O)c2ccc(NC(C)=O)cc2)CC1	-	-	-	10
CCOc1cc(/C=N/NC(=O)c2nn(C)cc2Br)ccc1OCc1ccccc1	-	-	-	10.2
CCOC(=O)[C@@]12CN(C(=O)OC(C)(C)C)CC=C1N(Cc1ccc(OC)cc1)C(=O)[C@H]2CC(=O)N1CCC(c2ccccc2)CC1	.	.	-	.
COC(=O)c1ccc(CN2CCCC(C(=O)Nc3cccc(-n4cccn4)c3)C2)cc1 (stereo not given)	-	-	-	-
Fc1ccc(NC(=S)Nc2cccc3cnccc23)cc1	-	-	-	-
Nc1ncc(Br)cc1S(=O)(=O)NCCC(=O)Nc1cccc(Cl)c1	-	-	-	23
COc1ccc(C(=O)Nn2c(SCC(=O)NC3CCCC3)nc3ccccc3c2=O)cc1	-	-	-	-
Fc1cccc(CCN2CCNC[C@H]2Cc2cccc3ccccc23)c1	-	.	-	-
CC[C@H](C)[C@@H](CN[C@H](CCCCNC)CNC)NCC1CCCC1	-	-	-	-
SMILES	UBC13 inh	UBC9 SUMO inh	sPLA2-III inh	GRIN3A LBD mod
COc1ccc(Nc2nc3ccccc3nc2NS(=O)(=O)c2cccs2)c(OC)c1	-	-	-	-
CC(C)(C)c1ccc(NC(=O)CSc2nnc(-c3n[nH]c4ccccc34)o2)cc1	-	-	-	175
COc1ccc(S[C@]2(C(=O)N3CCN(C(C)=O)CC3)CC(=O)N(C(=O)/C=C/c3ccccc3)[C@@H]2c2ccc(OC)cc2)cc1	.	.	-	.
O=S1(=O)c2ccc(Br)cc2OC[C@H](Cc2ccccc2)N1Cc1cn(Cc2ccc(F)cc2)nn1	.	.	-	.
O=C(CNc1cccc2ccccc12)N/N=C/c1ccc([N+](=O)[O-])cc1	-	-	-	14
COC(=O)C[C@@H]1CC[C@H]2[C@H](COc3ccc(NC(=O)C4CCC4)cc3C(=O)N2C)O1	.	.	-	.
Cc1ccc(-c2c(C#N)c(N)n(-c3ccc(C)cc3)c(=O)c2C#N)cc1	-	-	-	-
COc1ccc(Cl)cc1NC(=O)c1nnn(CC(=O)Nc2ccc(C)c(C)c2)c1N	-	-	-	14
CCC(NC(=O)c1ccc2c(ccn2Cc2cccc(-c3ccccc3C(=O)O)c2)c1)c1ccccc1 (stereo not given)	.	.	-	.
Cc1cc(C(F)(F)F)c(C#N)c(SCC(=O)Nc2nc3cc(Br)ccc3s2)n1	-	-	-	29.9
Oc1ccccc1-c1cc(-c2ccc3c(c2)OCCO3)n[nH]1	-	-	-	16
